Bioassay records: PubChem BioAssay, National Center for Advancing Translational Sciences (NCATS)
Sampled rows, rich in hits. Any-hit rate of the full collection: about 2.4%.
Pol beta inh = blocks human DNA polymerase beta activity; P06746; Pol beta primer extension/strand displacement, fluorescence kinetic; Potency, µM (doses to about 114 µM), inactives show at the top dose activity change, negative = inhibition, hits mostly inhibitors; hit rate 1.3% among 340,000; AID 485314; also: potency is read from the fitted curve at half-maximal effect; % is scaled to controls: 0 for no effect and ±100 for the full control effect
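Reaction started by 50 nM substrate onto compound-treated Pol beta (10 nM, 15 min preincubation, room temperature); plates read at 0 min and 10 min. Normalized concentration-effect data fitted by four-parameter Hill equation.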
Pol eta inh-1 = DNA polymerase eta (human) inhibition | Potency, µM (top dose mostly 114 µM), without a hit: top-dose activity change, negative = inhibition, actives largely listed as inhibitors | hit rate 1.2% among 390,000 | recombinant Pol eta, fluorescent DNA replication assay | AID 588591 | Q9Y253; also: potency is read from the fitted curve at half-maximal effect; % is scaled to controls: 0 for no effect and ±100 for the full control effect
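Pol eta at 10 nM preincubated with compounds 15 min at room temperature; reaction started with fluorescent substrate (50 nM final) and read kinetically at 0 and 10 min.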
FEN1 inh = inhibitors of human flap endonuclease 1; Potency, µM (titrated, usually from 114 µM), for the others: at the top dose activity change, negative = inhibition, actives largely listed as inhibitors; AID 588795; hit rate 0.35% among 390,000; Recombinant FEN1 flap cleavage, fluorescence, 15 min; P39748; also: potency is read from the fitted curve at half-maximal effect; % is scaled to controls: 0 for no effect and ±100 for the full control effect; nearly all actives have a fitted effect of over 65% in size
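Read-out was taken twice, immediately and after 15 min, following addition of 50 nM substrate to 10 nM FEN1 that had sat with test compound for 15 min at room temperature. Curves came from a four-parameter Hill model.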
WRN inhibitor = WRN helicase (human) inhibition; Q14191; WRN helicase unwinding, fluorescent forked duplex, kinetic; Potency, µM (top dose mostly 114 µM), inactives show at the top dose activity change, negative = inhibition, actives largely listed as inhibitors; hit rate 0.46% among 360,000; AID 651768; also: potency is read from the fitted curve at half-maximal effect; % is scaled to controls: 0 for no effect and ±100 for the full control effect; nearly all actives have a fitted effect of over 55% in size
Target sequence (Q14191 whole entry, looked up): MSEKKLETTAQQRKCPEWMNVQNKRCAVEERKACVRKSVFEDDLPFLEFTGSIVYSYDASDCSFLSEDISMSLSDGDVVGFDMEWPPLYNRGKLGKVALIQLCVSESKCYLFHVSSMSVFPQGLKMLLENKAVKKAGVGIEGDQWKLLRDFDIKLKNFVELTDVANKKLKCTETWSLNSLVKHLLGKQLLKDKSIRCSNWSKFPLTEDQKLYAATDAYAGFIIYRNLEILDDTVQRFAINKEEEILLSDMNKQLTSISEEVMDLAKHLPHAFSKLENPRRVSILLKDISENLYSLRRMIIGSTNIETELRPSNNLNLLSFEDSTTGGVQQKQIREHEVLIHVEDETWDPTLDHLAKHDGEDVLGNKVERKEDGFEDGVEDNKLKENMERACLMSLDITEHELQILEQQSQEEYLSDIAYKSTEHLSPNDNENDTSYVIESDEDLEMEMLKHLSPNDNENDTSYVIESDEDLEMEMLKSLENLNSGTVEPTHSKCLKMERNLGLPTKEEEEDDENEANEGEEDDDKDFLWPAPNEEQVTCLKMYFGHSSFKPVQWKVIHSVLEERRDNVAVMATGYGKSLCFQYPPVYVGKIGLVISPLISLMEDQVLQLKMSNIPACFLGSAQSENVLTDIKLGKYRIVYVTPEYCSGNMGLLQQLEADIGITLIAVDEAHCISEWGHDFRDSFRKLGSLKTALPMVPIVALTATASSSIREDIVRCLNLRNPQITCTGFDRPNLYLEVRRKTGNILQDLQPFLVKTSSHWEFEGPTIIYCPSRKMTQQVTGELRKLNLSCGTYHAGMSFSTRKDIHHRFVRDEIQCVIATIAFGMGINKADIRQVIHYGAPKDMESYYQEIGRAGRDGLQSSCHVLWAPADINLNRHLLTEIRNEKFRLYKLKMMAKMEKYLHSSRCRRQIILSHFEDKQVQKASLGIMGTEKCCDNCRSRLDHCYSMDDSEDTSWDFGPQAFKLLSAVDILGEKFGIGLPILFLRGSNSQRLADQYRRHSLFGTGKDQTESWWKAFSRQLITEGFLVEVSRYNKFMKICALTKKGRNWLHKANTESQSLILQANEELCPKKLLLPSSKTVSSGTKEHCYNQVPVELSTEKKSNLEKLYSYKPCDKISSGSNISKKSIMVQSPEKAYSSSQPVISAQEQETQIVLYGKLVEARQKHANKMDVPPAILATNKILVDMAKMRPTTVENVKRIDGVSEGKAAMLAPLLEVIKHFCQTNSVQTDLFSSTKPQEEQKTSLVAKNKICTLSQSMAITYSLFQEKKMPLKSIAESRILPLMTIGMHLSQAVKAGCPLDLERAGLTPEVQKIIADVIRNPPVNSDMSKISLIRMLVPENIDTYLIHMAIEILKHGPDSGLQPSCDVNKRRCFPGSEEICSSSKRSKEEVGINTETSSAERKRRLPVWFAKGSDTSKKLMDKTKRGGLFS
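WRN at 20 nM final was preincubated with compound for 15 min at room temperature; reaction started with 100 nM forked duplex oligonucleotide carrying fluorophore and quencher plus 2 mM ATP (final). Unwinding followed kinetically by red fluorescence (ex 525/em 598 nm).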
Pol kappa inh-1 = blocks human DNA polymerase kappa activity | purified Pol kappa, fluorescent DNA synthesis assay, 10 min | Potency, µM (doses to about 107 µM), for inactives: top-dose activity, negative = inhibition, most hits filed as inhibitors | hit rate 0.53% among 400,000; also: potency is read from the fitted curve at half-maximal effect; % is scaled to controls: 0 for no effect and ±100 for the full control effect
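Kinetic fluorescence readout at 0 and 10 min followed reaction start with substrate at 50 nM final. Beforehand, enzyme (10 nM Pol kappa) stood 15 min with compound at room temperature; buffer-only wells were negative controls.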
Pol iota inh = DNA polymerase iota (human) inhibition | Pol iota fluorescent replication assay, 10 min | Potency, µM (top dose mostly 115 µM), without a hit: at the highest dose activity, negative = inhibition, hits mostly inhibitors | hit rate 1% among 390,000; also: potency is read from the fitted curve at half-maximal effect
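Pol iota at 10 nM preincubated 15 min with compounds at room temperature; reaction started with fluorescent substrate, 50 nM final. Fluorescence read kinetically at 0 and 10 min; buffer-only wells as negative control.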
GALK inh confirm = galactokinase (human) inhibition, confirmation; AID 2015; Potency, µM (highest dose often 115 µM), inactives show top-dose activity, negative = inhibition, actives largely listed as inhibitors; shares compounds with Pol eta inh-1; hit rate 70% among 150; purified GALK, Kinase-Glo ATP depletion luminescence
Redox cycling = counter-screen for GALK inhibitors: redox cycling H2O2 generation; shares compounds with Pol eta inh-1; Phenol red-HRP H2O2 redox cycling, absorbance 600 nm; Potency, µM (top dose mostly 115 µM), inactives show at the highest dose activity change, negative = H2O2 signal, usual class: inhibitors; hit rate 40% among 150; AID 2035
HEK293 tox = counter-screen for GALK inhibitors: HEK293 cell cytotoxicity. shares compounds with Pol eta inh-1. HEK-293 viability, ATP luminescence (CellTiter-Glo), 24/48 h. Potency, µM (doses to about 46.1 µM), for the others: top-dose activity change, negative = cytotoxicity, usual class: inhibitors. hit rate 10% among 170; also: potency is read from the fitted curve at half-maximal effect; % is scaled to controls: 0 for no effect and ±100 for the full control effect
Pol kappa inh-2 = Pol kappa (human) inhibition, cherry-pick confirmation; shares compounds with Pol eta inh-1; purified Pol-kappa, fluorescent strand-displacement substrate; Potency, µM, most hits filed as inhibitors; hit rate 76% among 920; AID 720501; also: potency is read from the fitted curve at half-maximal effect
Pol eta inh-2 = confirmation of human DNA polymerase eta inhibitors | hit rate 64% among 2,600 | Potency, µM, actives largely listed as inhibitors | shares compounds with Pol eta inh-1 | Pol eta primer extension, TAMRA/BHQ fluorescence, 10 min; also: potency is read from the fitted curve at half-maximal effect
Numbers without * were called inactive; [ ] = dose if it differs, or a comment. Calls follow the shape of the dose curve; as a rule, active = well fitted curve in the direction sought with a large enough effect; inconclusive = small, poorly fitted or top-dose-only effect, or another doubt; inactive = no such curve, though single readings can be large; an effect the other way counts as inactive or inconclusive.

How did CCN(CC)CCNS(=O)(=O)c1ccc2[nH]cc(C(=O)O)c(=O)c2c1 do in these assays?
Pol beta inh: 18µM*; Pol eta inh-1: 22µM*; FEN1 inh: -9%; WRN inhibitor: -12%[11.6 µM]; Pol kappa inh-1: inconclusive; Pol iota inh: inconclusive; Pol eta inh-2: 27*

Results for COc1cccc(CNC(=O)c2ccc(-n3c(C)cc4c3CCCC4)cc2)c1 ?
Pol beta inh: 4%; Pol eta inh-1: -10%; FEN1 inh: -4%; Pol kappa inh-1: -7%; Pol iota inh: -7%

Results for COc1cccc(-c2nnc3sc(CN4CCCCC4)cn23)c1 ?
Pol beta inh: -1%; Pol eta inh-1: -15%; FEN1 inh: 16%; Pol kappa inh-1: -3%[60.1 µM]; Pol iota inh: 13%

What do the screens show for `O=C(O)c1cccc(COc2ccc3c(c2)CCC3)c1`?
Pol beta inh: 22µM*; Pol eta inh-1: 40µM*; FEN1 inh: -11%; WRN inhibitor: 1%[11.6 µM]; Pol kappa inh-1: inconclusive; Pol iota inh: inconclusive; Pol eta inh-2: 48*

Results for COCCOC(=O)C1=C(C)NC(=O)NC1c1ccc(OC(=O)c2ccco2)c(OC)c1 (centres undefined) ?
Pol beta inh: 2%; Pol eta inh-1: 3%; FEN1 inh: 2%; WRN inhibitor: 2%; Pol kappa inh-1: -14%; Pol iota inh: 2%

What do the screens show for `CC(=O)Nc1nonc1-c1nnc(SCc2ccccc2C)n1C`?
Pol beta inh: 36%; Pol eta inh-1: -12%; FEN1 inh: -1%; Pol kappa inh-1: -4%; Pol iota inh: 20%

Results for CCCCCCOc1ccc(C(=N)N(CCCC)CCCC)c2ccccc12 ?
Pol kappa inh-1: -5%[19.4 µM]

Results for O=C(NCc1ccccc1Br)c1cnc2sc(N3CCCCCC3)nn2c1=O ?
Pol beta inh: 10%; Pol eta inh-1: -11%; FEN1 inh: 0%; Pol kappa inh-1: 2%; Pol iota inh: 29%

How did COc1cccc(/C=C2/SC(=S)N(CC(=O)Nc3nccs3)C2=O)c1 do in these assays?
FEN1 inh: -18%; Pol kappa inh-1: -9%; Pol iota inh: -1%

How did Cc1ccc(-c2c(C(=O)N3CCN(c4cccc(C)c4)C(C)C3)oc(=O)c3ccccc23)cc1 (centres undefined) do in these assays?
Pol beta inh: -2%; Pol eta inh-1: -21%; FEN1 inh: -12%; Pol kappa inh-1: -1%; Pol iota inh: 18%

How did O=S(=O)(Nc1ccc(O)c(Sc2nc3ccccc3s2)c1)c1cc(Cl)ccc1Cl do in these assays?
Pol beta inh: inconclusive; Pol eta inh-1: 79µM*; FEN1 inh: inconclusive; Pol kappa inh-1: inconclusive; Pol iota inh: inconclusive; Pol eta inh-2: inconclusive

What do the screens show for `CCN1C(=O)/C(=C/C=C2/Sc3ccccc3N2CCO)SC1=S`?
Pol beta inh: 0%; Pol eta inh-1: -8%; FEN1 inh: 0%; WRN inhibitor: -6%; Pol kappa inh-1: -3%; Pol iota inh: inconclusive

What do the screens show for `O=[N+]([O-])c1cc(Br)cc(C=Nc2ccc3c(c2)OCO3)c1O`?
Pol beta inh: 25µM*; Pol eta inh-1: 79µM*; FEN1 inh: inconclusive; WRN inhibitor: -28%; Pol kappa inh-1: inconclusive; Pol iota inh: inconclusive; Pol eta inh-2: 76*

Results for C=CCN(CC=C)CC(=O)Nn1c(C)ccc1C ?
Pol eta inh-1: 20µM*; FEN1 inh: 9%; WRN inhibitor: inconclusive; Pol kappa inh-1: inconclusive; Pol iota inh: inconclusive; Pol eta inh-2: inconclusive

How did COc1cc(OC)cc(-c2cc3nc(C)c(CCC(=O)O)c(=O)n3[nH]2)c1 do in these assays?
Pol beta inh: 2%; Pol eta inh-1: -19%; FEN1 inh: -6%; WRN inhibitor: -4%; Pol kappa inh-1: 6%; Pol iota inh: 34%

How did O=C(O)c1ccc(-n2[nH]c3c(c2=O)CCCC3)cc1 do in these assays?
Pol beta inh: 28µM*; Pol eta inh-1: 35µM*; FEN1 inh: 13%; WRN inhibitor: -5%[57.1 µM]; Pol kappa inh-1: inconclusive; Pol iota inh: inconclusive; Pol kappa inh-2: 24*; Pol eta inh-2: inconclusive

What do the screens show for `CC(=O)Nc1ccc(S(=O)(=O)N(C)c2ccc(OCCOc3cccc(C)c3)cc2)cc1`?
Pol eta inh-1: 20µM*; FEN1 inh: 10%; WRN inhibitor: inconclusive; Pol kappa inh-1: inconclusive; Pol iota inh: 32µM*; Pol kappa inh-2: 38*; Pol eta inh-2: inconclusive

What do the screens show for `CC(=O)c1cnc(N(C)C)s1`?
Pol beta inh: -1%; Pol eta inh-1: -7%; FEN1 inh: 15%; WRN inhibitor: 9%; Pol kappa inh-1: -1%; Pol iota inh: -3%

What do the screens show for `O=C(Cc1ccccc1)NO`?
FEN1 inh: 4%; Pol kappa inh-1: -2%[60.1 µM]; Pol iota inh: 8%
